Assay outcomes deposited in PubChem BioAssay by National Center for Advancing Translational Sciences (NCATS).
Most compounds without a hit are left out; they make up all but 1.5% or so of the library.
PI4K2A inh: inhibitors of human PI4K2A. Q9BTU6. purified PI4K2A, ADP-Glo luminescence, 1 h; hits give low values. activity change, negative = inhibition, % at 76.9 µM. 420,000 tested, 0.13% active. AID 1346378; in the data active = activity change below about -50%; inconclusive = mostly about -30% to -49%;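 note: -100% = wells without enzyme as full effect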
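In this quantitative HTS, ADP production by PI4K2A was quantified luminescently after 1 h at ambient temperature; 100 microM adenosine served as plate-quality control.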
Giardia killer: kills Giardia lamblia. activity change, % at 7.66 µM, hits read low. 340,000 tested, 0.15% active. Giardia lamblia trophozoite viability; in the data active = activity change below about -80%; inconclusive = between about -30% and that limit;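 note: parasites exposed to compound for two days anaerobically before the ATP read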
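Trophozoite viability was measured as ATP-dependent luminescence, read 15-30 min after reagent addition. Before that, parasites at 100 cells/well were exposed to compounds for 48 h, anaerobically, at 37 deg C.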
FBPA coupling cs: inhibits coupling enzyme system, counter-screen for aldolase hits; coupling enzyme system counterscreen, AmpLite Red fluorescence; activity change, negative = inhibition, % at 58.2 µM, hits read low; 290,000 tested, 0.67% active; in the data active = activity change below about -30%
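First, compound is pin-transferred into glyceraldehyde-3-phosphate coupling-enzyme reagent at 57.5 uM final and held 10 min at RT. Next, substrate, coupling system and AmpLite Red are added. After 20 min RT, fluorescence (525/598 nm) is read.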
GALK inhibitor: inhibitors of human galactokinase; P51570; Purified GALK, Kinase-Glo residual ATP luminescence; Potency, µM (titrated, usually from 57.5 µM), for inactives: top-dose activity change, negative = inhibition, usual class: inhibitors; 270,000 tested, 0.007% active; AID 1868; note: potency is the fitted concentration of half-maximal effect
Target sequence (P51570 whole entry, looked up): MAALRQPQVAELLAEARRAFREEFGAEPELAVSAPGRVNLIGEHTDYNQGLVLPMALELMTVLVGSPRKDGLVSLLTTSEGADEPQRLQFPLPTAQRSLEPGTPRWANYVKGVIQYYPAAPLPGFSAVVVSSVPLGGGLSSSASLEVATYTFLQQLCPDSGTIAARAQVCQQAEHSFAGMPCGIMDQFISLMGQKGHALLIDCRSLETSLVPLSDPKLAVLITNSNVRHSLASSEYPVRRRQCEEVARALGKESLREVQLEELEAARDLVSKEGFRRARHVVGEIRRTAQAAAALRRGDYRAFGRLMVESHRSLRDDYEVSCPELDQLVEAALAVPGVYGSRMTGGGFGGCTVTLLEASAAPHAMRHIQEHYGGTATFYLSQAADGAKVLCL
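Human GALK (5 nM) with 35 uM ATP and 100 uM galactose in 20 mM HEPES pH 8.0, 5 mM MgCl2, 60 mM NaCl, 1 mM DTT, 0.01% BSA. After 1 h at room temperature, leftover ATP was read by Kinase-Glo Plus luminescence.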
rTrxR1 inhibitor: rat TrxR1 inhibition; O89049; recombinant rTrxR1, NADPH fluorescence consumption, selenite substrate; Potency, µM (series often up to 114 µM), inactives show at the highest dose activity change, negative = inhibition, usual class: inhibitors; 390,000 tested, 1% active; note: potency is the fitted concentration of half-maximal effect; nearly all actives have a fitted effect of over 65% in size
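Rat TrxR1 (90 nM in the dispensed reagent) was pre-reduced with 400 uM NADPH for 5 min at room temperature, then incubated with compound for 15 min. After 400 uM selenite was added, NADPH fluorescence (Ex 340/Em 450 nm) was followed for 8 min.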
TrxR1 substrate: rat thioredoxin reductase 1 substrate activity; O89049; 390,000 tested, 0.01% active; Potency, µM (doses to about 114 µM), inactives show top-dose activity change, negative = substrate turnover; purified TrxR1 substrate turnover, NADPH consumption readout; note: potency is the fitted concentration of half-maximal effect; nearly all actives have a fitted effect of over 50% in size
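Rat TrxR1, dispensed at 90 nM, was prereduced with 400 uM NADPH (final) for 5 min at ~22 deg C, then incubated with compound 15 min before 400 uM selenite. A first-read NADPH fluorescence drop versus no-compound background flagged substrates.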
Active calls of the source: *; ? = inconclusive; . = not tested or not shown; ! = not active in a repeat; [ ] = dose if it differs, or a comment. Unless noted, calls come from the whole dose curve; as a rule, active = well fitted curve in the direction sought with a large enough effect; inconclusive = small, poorly fitted or top-dose-only effect, or another doubt; inactive = no such curve, though single readings can be large; an effect the other way counts as inactive or inconclusive. Unless noted, % is set by controls: 0 for no effect and ±100 for the full control effect.

SMILES	PI4K2A inh	Giardia killer	FBPA coupling cs	GALK inhibitor	rTrxR1 inhibitor	TrxR1 substrate
COC(=O)CC1Oc2cc3oc4c(c3cc2O1)C(=O)CC(C)(C)C4 (centres undefined)	.	.	8	.	.	.
Cc1ccc(NCCC(=O)c2cccs2)cc1C	0	14	1	-1%	4.5µM*	13%[57.1 µM]
CCOc1cc(N2CCOCC2)c(OCC)cc1NC(=O)Cc1ccc(OC)c(OC)c1	-3	8	-41*	-1%	3%	-12%
Cc1ccc2cc(CN(C(=O)c3ccco3)c3ccccc3)c(=O)[nH]c2c1	20	-8	-2	-3%	?	6%
Cc1c(S(=O)(=O)c2ccccn2)c(N)n(Cc2cccc(Cl)c2)c1C	-4	5	-2	0%	20µM*	3%
CC(C)(C)c1ccc(-c2noc(CCC(=O)NC3CC3)n2)cc1	1	.	.	.	.	.
Cc1ccc(S(=O)(=O)/N=C2/NC(=O)/C(=C/c3ccc(Br)o3)S2)cc1	1	-8	12	-28%	28µM*	-8%
Cc1cc(Cl)ccc1OCCCC(=O)N1CCN(C(=O)c2ccco2)CC1	-5	4	1	7%	28µM*	-1%[57.1 µM]
Cc1ccc(CN2CCOCCS2(=O)=O)cc1	.	.	.	.	-1%	-3%
CCOC(=O)c1nn(-c2ccc(C)c(C)c2)c(=O)c2c(N)scc12	?	14	-49*	-1%	-3%	-14%
COc1ccc(OC)c2[nH]c(=O)c(CCNS(=O)(=O)c3ccc(C)cc3)cc12	-1	-8	-30*	3%	14%[57.1 µM]	9%[57.1 µM]
NC(=O)c1oc2ccccc2c1NC(=O)c1ccc([N+](=O)[O-])o1	-3	-88*	-3	-4%	-5%	-1%
O=[N+]([O-])c1c(NCCCO)cc(Sc2ccc(Cl)cc2)c2nonc12	-6	0	-28	-2%	2.8µM*	-5%
CCN1CCOC(=O)C1CC(=O)Nc1cc(C)ccc1OC (centres undefined)	-1	.	.	.	11µM*	5%[11.4 µM]
O=C(/C=C/c1ccccc1)c1cc(Br)ccc(=O)c1O	-18	-12	-3	1%	?	-10%
Fc1cc(Br)ccc1Nc1c2c(nc3nc(-c4cccs4)nn13)CCCC2	-2	.	.	.	0%[57.1 µM]	1%[57.1 µM]
O=C(CCCOc1ccccc1)N1CCN(C(=O)c2ccco2)CC1	3	-3	0	0%	12%	3%
COc1ccccc1N1CCN(CCN(C(=O)C2CCCCC2)c2ccccn2)CC1	-65*!	-4	.	.	4%	2%
Cc1nc([N+](=O)[O-])c(Br)n1CC(=O)c1ccc2ccccc2c1	3	-3	2	-1%	11µM*	-5%
COc1ccc(C2Nc3ccccc3C(=O)N2Cc2ccccc2)cc1COc1ccc(NC(C)=O)cc1 (centres undefined)	1	.	.	.	.	.
C/C(Cn1nnc([N+](=O)[O-])n1)=N\NC(=O)c1ccccc1Cl	-6	?	-40*	1%	18%[57.1 µM]	11%[57.1 µM]
COc1ccc(C(=O)NC(=S)NCc2ccccc2)cc1	6	-15	2	-2%	22µM*	-8%
COc1cccc(-n2c(SCc3ccccc3C)nc3c([nH]c4ccccc43)c2=O)c1	-3	.	.	.	19%[57.1 µM]	1%[57.1 µM]
CC=C1COC(C(=O)NCCOCCO)(C(F)(F)F)C=C1C=C(C)C (centres undefined)	.	?	1	.	3.5µM*	5%
CCOC(=O)CSc1nc2ccc(N3CCOCC3)cc2c(=O)n1Cc1ccccc1	-10	5	-32*	0%	-16%	11%
SMILES	PI4K2A inh	Giardia killer	FBPA coupling cs	GALK inhibitor	rTrxR1 inhibitor	TrxR1 substrate
Cc1cccc(NC(=O)c2ccc(OC3CSC3)cc2)c1	-50*	-7	-2	6%	14%	8%
CCOC(=O)Cn1cccc1-c1nc(-c2ccc(OC)cc2)c(-c2ccc(OC)cc2)s1	3	.	.	.	.	.
Cc1c(Cn2cnc3c(cnn3C(C)(C)C)c2=O)cccc1C(F)(F)F	.	.	.	.	7%	-6%
COc1cc(O)c(C(=O)/C=C/c2ccccc2)c(OC)c1	-1	-13	-1	2%	-14%	-2%
Cc1cc(NC(=O)c2ccc3c(c2)OCCO3)no1	-11	-80*	-3	-1%	1%[57.1 µM]	-4%
O=[N+]([O-])c1ccc(/C=N/Nc2ccccn2)cc1	-3	-17	-1	3%	18%	-4%
Nc1ccc2cn[nH]c2c1	-2	-16	-32*	-2%	19%	11%
COc1cccc(-c2nc(CS(=O)(=O)CC(=O)NC3CCCC3)c(C)o2)c1	-3	-6	-2	1%	-8%	-1%
N#Cc1cccc(N=Cc2c(O)ccc3ccccc23)c1	-1	1	-38*	0%	-7%	-3%
CCC(C)NC(=O)CS(=O)Cc1nc(-c2ccccc2C)oc1C (centres undefined)	-7	-7	0	1%	7.1µM*	18%[57.1 µM]
O=S1(=O)C=C(Sc2nc3cc(Cl)ccc3o2)c2ccccc21	13	-10	-1	-3%	2.8µM*	8%[57.1 µM]
COc1cc(CNc2ccc(O)cc2)cc(Br)c1OCc1ccccc1	?	-13	-41*	-4%	10%	-4%
CCCCc1nc2c(c3c1C[C@H](C)OC3)CN(S(=O)(=O)c1ccc(C#N)cc1)CC2	.	.	-1	.	.	.
COc1ccc(C(C[N+](=O)[O-])c2c(-c3ccccc3)cc3ccccn23)cc1 (centres undefined)	14	7	2	6%	?	1%[57.1 µM]
COc1cc2nc3c(c([Si](C)(C)C(C)(C)C)c2cc1OC)Cn1c-3cccc1=O	.	.	-42*	.	.	.
Oc1ccc(/C=N/Nc2cc(N3CCOCC3)nc(N3CCOCC3)n2)cc1	-2	7	.	.	-27%	-16%
COc1ccccc1OCc1cc(C(=O)N(C)CCC2CCOCC2)no1	3	.	.	.	.	.
CN(C)NC(=S)Nc1ccc2nc(-c3ccccn3)c(-c3ccccn3)nc2c1	1	-7	-17	-4%	-23%	-3%
COc1cc2nc(N3CCCN(C)CC3)nc(NC3CCN(C)C3)c2cc1OC (centres undefined)	.	.	.	.	-13%	62%
CCOC(=O)CC[C@@]1(C(=O)OCC)C[C@@H](CC(=O)NCCc2ccccc2OC)C(=O)N2CCCC=C21	-2	.	.	.	.	.
Cc1cc(C)cc(Nc2ccc([N+](=O)[O-])nc2[N+](=O)[O-])c1	-4	9	-5	-3%	-3%	4%
O=C(CCl)c1ccc2c(c1)CCCC2	.	.	.	.	?	3%
O=C1C=C(N2CCCCC2)c2ccccc2C1=O	?	-11	.	.	-6%[57.1 µM]	-28%[57.1 µM]
CCCC(=O)O[C@]1(C(=O)CC)CC[C@H]2[C@@H]3CCC4=CC(=O)CC[C@]4(C)[C@H]3[C@@H](O)C[C@@]21C	-1	.	.	.	.	.
